# From PubChem BioAssay AID2553 (Johns Hopkins Ion Channel Center, 2010)
# Out of some 310,000 compounds screened, about 3,300 (1.1%) were called active.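 How the source made its calls: active means B-score under library mean minus 3 SD, initial fluorescence not abnormally high, positive integrated signal ratio; inactive means the rest.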 The entries come from a sample that favours actives as a whole.
# Target: Short transient receptor potential channel 6 (Mus musculus) (UniProt Q61143)
# Experiment: mouse TRPC6 channel inhibitors, primary screen, cell-based, HEK293, membrane potential dye (AID 2553);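 on B-score: B-score derived from integrated fluorescence ratio over the kinetic read; more negative B-score means stronger inhibition of depolarization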
# Details: ACh-evoked depolarization, at 10 µM; stronger effect = lower value
# Short transient receptor potential channel 6 (Mus musculus), sequence (Q61143 whole entry, looked up): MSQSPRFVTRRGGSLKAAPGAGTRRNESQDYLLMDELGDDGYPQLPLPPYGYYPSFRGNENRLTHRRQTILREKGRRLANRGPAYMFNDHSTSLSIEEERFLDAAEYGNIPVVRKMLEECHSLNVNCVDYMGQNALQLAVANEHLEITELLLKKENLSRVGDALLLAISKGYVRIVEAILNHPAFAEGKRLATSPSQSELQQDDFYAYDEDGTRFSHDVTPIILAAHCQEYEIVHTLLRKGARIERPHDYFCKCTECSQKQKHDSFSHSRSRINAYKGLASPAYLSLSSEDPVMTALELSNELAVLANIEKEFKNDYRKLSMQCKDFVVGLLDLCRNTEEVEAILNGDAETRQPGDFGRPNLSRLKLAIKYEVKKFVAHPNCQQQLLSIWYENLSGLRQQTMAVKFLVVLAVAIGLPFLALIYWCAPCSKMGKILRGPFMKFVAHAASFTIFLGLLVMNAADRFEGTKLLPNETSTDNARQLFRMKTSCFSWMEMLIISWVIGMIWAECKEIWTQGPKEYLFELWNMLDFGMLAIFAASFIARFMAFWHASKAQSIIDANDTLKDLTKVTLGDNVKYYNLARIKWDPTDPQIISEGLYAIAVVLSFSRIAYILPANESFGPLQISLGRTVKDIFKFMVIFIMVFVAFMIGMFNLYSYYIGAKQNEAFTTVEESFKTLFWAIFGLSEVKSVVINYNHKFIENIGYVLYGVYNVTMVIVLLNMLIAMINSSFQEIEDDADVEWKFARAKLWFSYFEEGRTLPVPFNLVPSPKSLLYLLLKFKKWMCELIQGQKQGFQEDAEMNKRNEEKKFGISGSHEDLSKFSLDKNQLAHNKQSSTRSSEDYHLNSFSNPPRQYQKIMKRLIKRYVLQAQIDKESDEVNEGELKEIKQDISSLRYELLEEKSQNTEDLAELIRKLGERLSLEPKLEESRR
row,SMILES,B-score
1,Cn1c(=NC(=O)c2cnccn2)sc2ccccc21,-6.66 (active)
2,C#CC(CCN1CCCCC1)(OC)c1ccccc1 (stereo not given),inactive
3,CCOc1ccc2nc(N(CCCN(C)C)C(=O)c3ccc(C(=O)c4ccccc4)cc3)sc2c1,inactive
4,CCOC(=O)C1CCN(Cc2c(C(=O)N3CCOCC3)nc3c(C)cccn23)CC1,inactive
5,O=[N+]([O-])c1ccccc1/C=C/CN1CCC(O)CC1,inactive
6,CC(=O)Oc1cccc(C(=O)Nc2ccccc2NC(=O)c2cccc(OC(C)=O)c2)c1,inactive
7,CC(C)(C)NCC(O)COc1cccc2[nH]c(=O)[nH]c12 (stereo not given),inactive
8,N#Cc1cccc(CSc2ncnc(N)n2)c1,inactive
9,COC(=O)c1cc(-c2cccs2)nc2ccccc12,inactive
10,CC(Nc1nc(N2CCN(CCO)CC2)nc2ccccc12)c1ccccc1 (stereo not given),inactive
11,CC(C)CCNc1nc(N2CCCC2)c2c(c1C#N)CCN(C)C2,-6.63 (active)
12,COc1nc(N=C(N)N)nc2c(C)cccc12,inactive
13,CCCC(C)C(=O)NCc1ccncc1 (stereo not given),inactive
14,Cc1cc(-n2cnc(-c3cn(C)nc3C)n2)no1,inactive
15,Cc1ccc2c(c1)C1CN(C)CCC1N2C(=S)Nc1ccc(Cl)cc1Cl (stereo not given),-5.46 (active)
16,CCOC(=O)C1=C(CN2CCc3ccccc32)NC(=O)NC1c1ccc(Cl)cc1 (stereo not given),inactive
17,Cc1ccc(NC2CCCN(C(=O)CCC3(C)CC3)C2)cc1C (stereo not given),-5.8 (active)
18,Cc1cc(O)c(C2(O)C(=O)Nc3ccccc32)cc1C (stereo not given),inactive
19,COc1ccc(C(=O)Nc2nc(-c3ccc(S(=O)(=O)N4CCOCC4)cc3)cs2)cc1,inactive
20,CC(C)CNC(=S)Nc1ccc(F)cc1,inactive
21,COc1ccc(C(=O)N2CCc3cc(OC)c(OC)cc3C2c2cccc([N+](=O)[O-])c2)cc1 (stereo not given),inactive
22,CCCCN=C(N)/C(C(=O)OCC)=C(\O)c1ccc(OC)cc1,inactive
23,Cc1cc2oc3ccc(NCCC4CCCN4C)cc3c(=O)c2cc1C (stereo not given),-9.21 (active)
24,CC1CC(C)CN(C/C=C/c2ccccc2[N+](=O)[O-])C1 (stereo not given),-10.9 (active)
25,CC(=O)N1CCC(N(C(=O)Nc2ccc(Cl)cc2)C(C)C)CC1,inactive

row,SMILES,B-score
1,Cc1nc(SCc2ccc(F)cc2)c([N+](=O)[O-])[nH]1,inactive
2,CCOC(=O)c1sc2nc(CSCC(=O)OCc3ccc(C(=O)OC)o3)[nH]c(=O)c2c1C,-12.7 (active)
3,CCOC(=O)CCc1c(C)c(C#N)c2[nH]c3ccccc3n2c1=O,inactive
4,CC(=O)NS(=O)(=O)c1ccc(N/C(N)=N/c2nc(C)cc(C)n2)cc1,inactive
5,CCCc1cc(=O)oc2c(C)c(OCC(=O)N3CCC(C(=O)O)CC3)ccc12,inactive
6,O=C1N(c2ccc(Cl)cc2)C(c2ccc(Cl)cc2)N2CCCN12 (stereo not given),inactive
7,CCOC(=O)N1CCN(C(=O)c2ccc3c(c2)N(Cc2ccc(C)cc2)CCS3)CC1,-7.3 (active)
8,Cc1cc2c(cc1S(=O)(=O)CCC(=O)NCc1ccccc1)OCC(=O)N2,inactive
9,OCCN1CCN(c2nnc(-c3ccccc3)c3ccccc23)CC1,inactive
10,COc1ccccc1C1SCCN1C(=O)c1ccc([N+](=O)[O-])cc1 (stereo not given),-9.98 (active)
11,Cc1ccccc1-n1nc(C)c2c1N=C1C(Cl)=CC(Cl)=CN1C2c1ccc(C(=O)O)cc1 (stereo not given),inactive
12,C[C@H](NC(=O)OC(C)(C)C)c1nnc(SCC(=O)Nc2ccc(Br)cc2)o1,-6.61 (active)
13,O=S(=O)(c1cccc(Cn2nnc(-c3ccc(F)cc3)n2)c1)N1CCOCC1,-5.77 (active)
14,CCc1ccc(/C=N/NC(=O)c2ccc(OC3CCCC3)cc2)s1,inactive
15,CC(NC(=O)c1ccc(N2CCNCC2)c([N+](=O)[O-])c1)C12CC3CC(CC(C3)C1)C2 (stereo not given),inactive
16,Cc1cccc(NC(=S)Nc2ccc(Cl)c(Cl)c2)c1,inactive
17,Cc1ccccc1N1CCN(S(=O)(=O)c2ccc3ccccc3c2)CC1,inactive
18,O=C(CN(C(=O)CCC(=O)Nc1nccs1)c1ccc(F)cc1)NCc1ccc2c(c1)OCO2,inactive
19,COc1ccccc1CCNC(=O)C(=O)NCCC1CCCCN1S(=O)(=O)c1cccs1 (stereo not given),inactive
20,COc1c(C=O)c(CCN(C)C(=O)c2ccc(F)cc2)cc2c1OCO2,inactive
21,Cc1ccc(NC(=O)COC(=O)CNC(=O)c2ccc(Cl)cc2Cl)cc1S(=O)(=O)N1CCOCC1,inactive
22,COc1ccc2[nH]cc(CCN3C(=O)c4ccc(C(=O)O)cc4C3=O)c2c1,inactive
23,CC(=O)c1cc(NC(=O)c2ccccc2)c(=O)oc1/C=C/N(C)C,-5.52 (active)
24,CCc1ccccc1NC(=O)CSc1nnc([C@@H](NC(=O)OC(C)(C)C)C(C)C)o1,inactive
25,N=c1c2c3c(sc2nc2n1CCCCC2)CCCC3,-10.6 (active)

row,SMILES,B-score
1,O=C(NCc1ccccc1)C1C(=O)N(Cc2ccccc2)C(=O)C1C1(O)CCCC1 (stereo not given),inactive
2,O=C(OCCN1C(=O)c2ccccc2C1=O)Oc1ccccc1,inactive
3,O=C(CNCc1ccco1)Nc1cc(S(=O)(=O)N2CCOCC2)ccc1N1CCCC1,inactive
4,CC(C)C(c1nnnn1CCc1ccccc1)N1CCN(C(=O)c2ccco2)CC1 (stereo not given),-6.03 (active)
5,CCOc1cccc(/C=N/NC(=S)NCCN2CCOCC2)c1O,inactive
6,CCNC(=S)NNC(=O)C1CCN(Cc2ccccc2)CC1,inactive
7,CSCCC(NC(=O)c1cc([N+](=O)[O-])cc([N+](=O)[O-])c1)c1nc2ccccc2[nH]1 (stereo not given),inactive
8,O=C(CN1CCN(C(=O)C2CCCO2)CC1)Nc1c(Cl)cccc1Cl (stereo not given),inactive
9,Cn1nnnc1SCC(=O)N1CCN(C(c2ccccc2)c2ccccc2)CC1,inactive
10,COc1cc(CNC2CCCCC2)c(Br)cc1OC1CCCC1,inactive
11,O=C(Nc1cccc(Cl)c1)Nc1ccccc1NS(=O)(=O)c1cccs1,-5.11 (active)
12,c1ccc(C2CNCc3c2ccc2ccccc32)cc1 (stereo not given),-5 (active)
13,COc1ccccc1OCCNCC(O)COc1cccc2[nH]c3ccccc3c12 (stereo not given),-7.01 (active)
14,CCOC(=O)CNC(=O)N1c2ccccc2Sc2ccccc21,inactive
15,CCCC(=O)C1CCN(Cc2ccccc2)CC1,inactive
16,CC(NC(=O)CCC(=O)N1CCN(S(=O)(=O)c2ccc(Cl)cc2)CC1)c1ccccc1 (stereo not given),inactive
17,CC(C)C(=O)N1CC(=O)Nc2ccc(F)cc2C1c1ccc(F)cc1 (stereo not given),inactive
18,COC(=O)c1ccc(OC(=O)c2cnccn2)cc1,inactive
19,COc1ccccc1N1CC(C(=O)Nc2nnc(SCC(=O)NC(C)C)s2)CC1=O (stereo not given),inactive
20,CCCCOc1ccc(NC(=O)[C@@H]2CCCN2C(=O)C2CCN(S(=O)(=O)c3ccc(C)cc3)CC2)cc1,inactive
21,CN=C1C=C/C(=N/N=c2\ccn(O)cc2C)C=C1C,inactive
22,COc1ccc2c(C)cc3nnnn3c2c1,inactive
23,CCCCOC(=O)CCCc1ccc([N+](=O)[O-])cc1[N+](=O)[O-],inactive
24,COCCn1cnc2c1c(=O)n(Cc1ccc(Br)cc1)c(=O)n2Cc1ccccc1,inactive
25,COc1ccc(S(=O)(=O)NNC(=O)Nc2ccc(C)cc2)c(OC)c1,inactive

row,SMILES,B-score
1,CCn1c(C)cc(=O)cc1-c1ccc(Cl)cc1,inactive
2,CCc1ccccc1NC(=O)CSc1nnc([C@@H](NC(=O)OC(C)(C)C)C(C)CC)o1 (stereo not given in full),inactive
3,Cc1cc2c(=O)n(CC(=O)NCC(=O)Nc3ccc(C(C)C)cc3)cnc2s1,inactive
4,CCCOc1ccc(Cn2ccnc2)cc1[N+](=O)[O-],inactive
5,C=C(C)Cn1c(C)cc(C)c(S(=O)(=O)c2ccccc2C)c1=O,inactive
6,Cc1ccc2nc(Nc3ccccc3)cc(C)c2c1,inactive
7,Cc1ccc2c(c1)C1CN(C)CCC1N2C(=S)Nc1ccc(OC(F)F)cc1 (stereo not given),inactive
8,COc1ccc(Cl)cc1C(=O)NNC(=S)NC(=O)/C=C/c1ccco1,inactive
9,Cc1ccccc1CS(=O)(=O)CC1(O)CCN(C(=O)c2cccc(C(F)(F)F)c2)CC1,inactive
10,C=C(C)c1cccc(C(C)(C)NC(=O)N2CCN(c3ncccn3)CC2)c1,inactive
11,O=C(Nc1cccc2ccccc12)N1CCN(Cc2ccc3c(c2)OCO3)CC1,inactive
12,COc1ccnc(Oc2ccccc2)n1,inactive
13,Cc1cccc(N2CCN(C(C)C(=O)N3CCc4ccccc43)CC2)c1C (stereo not given),inactive
14,CC(C)c1ccc(OCC(O)CN2CCN(c3ccccn3)CC2)cc1 (stereo not given),inactive
15,OCCC1CN(Cc2ccc3nsnc3c2)CCN1C1CCCC1 (stereo not given),-6.69 (active)
16,Cc1ccc2nc3c(cc(C(=O)NCCc4ccccc4)c(=N)n3CC3CCCO3)c(=O)n2c1 (stereo not given),inactive
17,CC(=O)c1ccc(N2CCN(C(=O)c3ccc4nc[nH]c4c3)CC2)cc1,inactive
18,CC(=O)Nc1ccc(NS(=O)(=O)c2cc(C)sc2C)cc1,inactive
19,Cc1nnc(SCc2ccc(C(=O)c3ccc(Cl)cc3)o2)n1-c1ccccc1,-6.02 (active)
20,O=c1c(-c2ccc(Cl)cc2)[n+]([O-])c2ccccc2n1OCc1nc2ccccc2[nH]1,inactive
21,CC1CCCN(CC(=O)Nc2cc(Cl)ccc2Oc2ccccc2)C1 (stereo not given),inactive
22,O=C(O)CSCc1ccc(C(=O)O)o1,inactive
23,Cc1ccc(NC(=O)CN(C)Cc2ccc(F)cc2)c([N+](=O)[O-])c1,inactive
24,CN(C)CCOC(=O)C(c1ccccc1)C1(O)CCCC1 (stereo not given),-7.55 (active)
25,CC12C(=O)N(c3ccccc3)C(=O)C1C(c1ccccc1)N1CCCN12 (stereo not given),inactive
